# Data from PubChem BioAssay (NCI).
# Values joined by “and” are separate entries in the source; they are usually repeats but may differ in a detail not shown here. Equal entries are not always repeated. About 83,000 compounds went through this panel and 20% of them were active in at least one assay; those are over-represented in the sample as a whole.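 Values shown are percent growth following 48 h exposure of cells in 96-well plates to a single concentration of compound; below 10 was considered active.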 Values without a mark were called inactive. Active and inactive are the calls of the source.
# Experiments:
# Assay in all cases: NCI-60 one-dose screen, 48 h (100 = growth as untreated, 0 = no growth, -100 = all killed)
# Conditions in all cases: 10 µM unless noted
# HCT-15 colon = system: HCT-15 colon
# HT29 colon = system: HT29 colon
# SNB-75 CNS = system: SNB-75 CNS
# SNB-19 CNS = system: SNB-19 CNS
# U251 CNS = system: U251 CNS
# PC-3 prostate = system: PC-3 prostate
# SK-MEL-5 melanoma = system: SK-MEL-5 melanoma
# UACC-62 melanoma = system: UACC-62 melanoma
# LOX IMVI melanoma = system: LOX IMVI melanoma
# SK-MEL-28 melanoma = system: SK-MEL-28 melanoma
Structure (SMILES),growth (HCT-15 colon),growth (HT29 colon),growth (SNB-75 CNS),growth (SNB-19 CNS),growth (U251 CNS),growth (PC-3 prostate),growth (SK-MEL-5 melanoma),growth (UACC-62 melanoma),growth (LOX IMVI melanoma),growth (SK-MEL-28 melanoma)
N#Cc1ccc(C(=O)NNC(=O)CSc2nc3sc4c(c3c(=O)n2-c2ccc(Cl)cc2)CCCC4)cc1,51.2%,56%,86.7%,51.5%,15.9%,67%,38.5%,4.59% (active),39.7%,27.8%
COc1cc(CNC(=O)[C@]23CCC(C)(C)CC2C2=CCC4[C@@]5(C)CCC(OC(C)=O)C(C)(C)C5CC[C@@]4(C)[C@]2(C)CC3)ccc1OCc1cn(-c2ccc(Cl)cc2Cl)nn1 (stereo not given in full),111%,98%,118%,89.8%,104%,98.3%,103%,81.4%,98.3%,117%
CNc1nc2ccccc2n2c(-c3ccc(O)c(O)c3)cnc12,5.19% (active),2.27% (active),-15.5% (active),27.5%,6.12% (active),31.7%,-23.6% (active),4.77% (active),5.44% (active),23.3%
COC(=O)c1ccc(-c2c(-c3ccccc3)c(F)c3oc(C(=O)OC)c(N)c3c2-c2ccccc2)cc1,77%,102%,95.7%,80.2%,82.2%,92.1%,99.4%,82.8%,81.6%,98.9%
NC1(c2ccc(-c3ccc4ncnc(NCc5ccccc5)c4c3)cn2)COC1,109% and 102%,122% and 108%,115% and 103%,100% and 98.8%,112% and 108%,94.4% and 105%,101% and 107%,104% and 94%,99% and 102%,104% and 107%
O=CNc1ccc(-n2cnc3cc(-c4ccc(O)cc4)ccc32)cc1,74%,111%,59.3%,88.5%,84.6%,88.1%,79.4%,99.2%,93.7%,92.9%
O=Cc1cncc(-c2ccc3ncnc(N4CCc5cc(F)c(Cl)cc54)c3c2)c1,18.7%,56.6%,-12.6% (active),49.5%,48.5%,23.6%,19.5%,13.4%,20.8%,44.2%
N#CCc1nnc(NC(=O)c2ccc(-n3c(=O)[nH]c4ccccc4c3=O)cc2)s1,97.1%,116%,86.8%,94.6%,106%,105%,102%,86.8%,90.5%,103%
COc1ccc2[nH]c(O)c(N=Nc3nc(-c4ccccc4)cs3)c2c1,24.9%,50.5%,-1.94% (active),20%,-31% (active),16%,68.8%,30.8%,14.3%,45%
COc1ccc(NC(=O)Cn2c(/C=C/c3cccc(Br)c3)nc3ccccc3c2=O)cc1,70.9%,51.9%,-29.7% (active),49.3%,-1.66% (active),79.3%,78.5%,68.4%,28.8%,70.2%
CCC(=O)c1cc(C(=O)OC)c2ccc3c4ccccc4ccc3n12,91.4%,73.3%,47%,66.9%,21.9%,92.6%,93.8%,89.6%,77.9%,99.6%
Cc1cc(=O)oc2cc(OCC(O)CNN3C(=O)c4cccc5c(N6CCN(C)CC6)ccc(c45)C3=O)ccc12 (stereo not given),91%,89.6%,82.4%,96.2%,103%,105%,102%,79.2%,71%,-17.3% (active)
O=C(Cn1c(-c2ccccc2)nc2ccccc21)N=Nc1c(O)[nH]c2ccc(Br)cc12,1.07% (active),-33.1% (active),-62.4% (active),-35.5% (active),-12.6% (active),9.01% (active),-50.2% (active),-39.7% (active),-24.7% (active),-65.4% (active)
Cn1cc(Nc2ncnc(-c3ccc(N4CCCC4)c(C#N)c3)n2)cn1,40.8%,74.6%,30.8%,92.4%,94.3%,78.8%,49%,59.4%,48.9%,88.3%
c1n[nH]cc1-c1nc2ccc3cn[nH]c3c2c2c1CCCC2,96.2%,95.5%,108%,82.2%,88%,73.4%,81.7%,81.4%,69.9%,98.2%
COc1ccc(-c2cc(-c3ccccc3)c(C#N)c(=O)[nH]2)cc1S(N)(=O)=O,106%,105%,89.4%,92.3%,98.5%,97.2%,104%,110%,94.5%,107%
COc1cc(CNC(=O)C[C@H](C)CCC=C(C)C)ccc1OCc1cn(-c2ccccc2F)nn1,82.8%,97.4%,10.6%,55.7%,61.6%,87.9%,70.8%,69.5%,76.7%,94.9%
N#C/C(=C/c1ccc(Cl)cc1)c1nnc(NC(=O)c2ccc(-n3c(=O)[nH]c4ccccc4c3=O)cc2)s1,95.2%,68.8%,53.3%,51.8%,27.1%,76.2%,27.7%,67.2%,41.8%,74.9%
Cn1cc(-c2cc(N)n3nc(-c4c[nH]c5ccccc45)cc3n2)c2cc(Cl)ccc21,-77.3% (active),-51.4% (active),-14.7% (active),-91.1% (active),-94.7% (active),-27.2% (active),-97.6% (active),-76.9% (active),-82.5% (active),-90.2% (active)
CN(C)C(=O)c1cc(-c2ccc3ncnc(N4CCc5cc(F)c(Cl)cc54)c3c2)cnc1N,-70.8% (active),-68.6% (active),-28.8% (active),-19.8% (active),-55.7% (active),0.623% (active),-98.9% (active),-83.7% (active),-69.3% (active),0.025% (active)
Cc1nn(-c2ccccc2)c2nc(C)n(CC(=O)N/N=C/c3ccccc3O)c(=O)c12,26.7%,41.2%,76.1%,36.5%,28.7%,46.8%,-2.79% (active),3.15% (active),4.1% (active),37.9%
Cc1nc(N)ncc1-c1ccc2ncnc(N3CCc4cc(F)c(Cl)cc43)c2c1,55.5%,67.2%,15.7%,68.3%,67%,54.4%,77.1%,71.8%,60.9%,107%
C=CC(=O)Nc1ccc(C(=O)/C=C/c2ccc(N(C)C)cc2)c(O)c1,-17.2% (active),-37.7% (active),28.1%,28.2%,-56.4% (active),34.4%,2.1% (active),-25.3% (active),-60.3% (active),-6.18% (active)
S=C(Nc1ccc(OCc2nc3ccc(Cl)cc3[nH]2)cc1)NC1CCCCC1,-63.4% (active),-47.2% (active),10.7%,10%,-48.1% (active),17.6%,-96.6% (active),-12.7% (active),-100% (active),0.982% (active)
COc1ccc2[nH]cc(-c3cc(N)n4nc(-c5c[nH]c6ccccc56)cc4n3)c2c1,-79.2% (active),-63.8% (active),82.1%,13.9%,-68.2% (active),10.9%,-93.2% (active),-81% (active),-85.8% (active),-99% (active)
COc1cccc(/C=C/c2nc3ccccc3c(=O)n2CC(=O)Nc2ccccc2)c1,67.8%,58.5%,-35.9% (active),40.4%,7.15% (active),76.1%,73.6%,67.2%,26.8%,76.5%
